# Source: PubChem BioAssay AID1159580 (chemical genetic matrix, 2015)
# “And” between values parts separate entries of the source, which are not always exact repeats. Equal values may be shown once. In all, about 5,500 compounds went through this assay and about 2,000 (36%) were called active. About 18% were inconclusive and are not listed. This is one part of the list. A number with no mark means an inactive call. Cut-off read from the data, not from the text of the source: active = normalized growth mostly below about 0.91 (no sharp cut-off); inconclusive = no clear call, values can overlap the other calls; inactive = mostly above about 0.92.
# Experiment: chemical genetic growth profiling, strain panel (AID 1159580);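 note: tested at 20 µM; growth read once vehicle control cultures reached saturation at 30 °C; 1 = growth at the plate median or of vehicle wells; lower values mean less growth of the strain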
# Settings: S. cerevisiae deletion strains, growth OD
structure (smiles),measurement,setting,value
NC(N)=NCCN1CCCCCCC1,normalized growth,"locus YAL013W, strain DEP1, hits give low values",1
same,normalized growth,"locus YAL021C, strain ccr4, hits give low values",1.02
same,normalized growth,"locus YAL026C, strain drs2, hits give low values",1.02
same,normalized growth,"locus YAL030W, strain snc1, hits give low values",1.03
same,normalized growth,"locus YBL061C, strain skt5, hits give low values",1.03
same,normalized growth,"locus YBR009C, strain hhf1, hits give low values",1.03
same,normalized growth,"locus YBR021W, strain FUR4, hits give low values",1.01
same,normalized growth,"locus YBR023C, strain chs3, hits give low values",1.03
same,normalized growth,"locus YBR171W, strain sec66, hits give low values",1.06
same,normalized growth,"locus YBR229C, strain ROT2, hits give low values",1
same,normalized growth,"locus YBR231C, strain swc5, hits give low values",0.999
same,normalized growth,"locus YBR279W, strain paf1, hits give low values",1.02
same,normalized growth,"locus YCL011C, strain gbp2, hits give low values",1.04
same,normalized growth,"locus YCL016C, strain dcc1, hits give low values",1.02
same,normalized growth,"locus YCL029C, strain bik1, hits give low values",1.01
same,normalized growth,"locus YCL061C, strain MRC1, hits give low values",1.03
same,normalized growth,"locus YCL069W, strain vba3, hits give low values",1.03
same,normalized growth,"locus YCR088W, strain abp1, hits give low values",1.03
same,normalized growth,"locus YDL005C, strain med2, hits give low values",1.04
same,normalized growth,"locus YDL035C, strain GPR1, hits give low values",1.01
same,normalized growth,"locus YDL040C, strain nat1, hits give low values",1.02
same,normalized growth,"locus YDL074C, strain BRE1, hits give low values",1.01
same,normalized growth,"locus YDL101C, strain DUN1, hits give low values",1
same,normalized growth,"locus YDL185W, strain tfp1, hits give low values",1.01
same,normalized growth,"locus YDL192W, strain arf1, hits give low values",1.03
same,normalized growth,"locus YDR001C, strain nth1, hits give low values",1.02
same,normalized growth,"locus YDR069C, strain doa4, hits give low values",1.02
same,normalized growth,"locus YDR101C, strain arx1, hits give low values",1.01
same,normalized growth,"locus YDR137W, strain rgp1, hits give low values",1.04
same,normalized growth,"locus YDR159W, strain sac3, hits give low values",1.05
same,normalized growth,"locus YDR162C, strain NBP2, hits give low values",1
same,normalized growth,"locus YDR195W, strain ref2",1.01
same,normalized growth,"locus YDR297W, strain sur2, hits give low values",1.03
same,normalized growth,"locus YDR318W, strain mcm21, hits give low values",1.02
same,normalized growth,"locus YDR334W, strain swr1, hits give low values",1.03
same,normalized growth,"locus YDR335W, strain msn5, hits give low values",1.03
same,normalized growth,"locus YDR388W, hits give low values",1.02
same,normalized growth,"locus YDR392W, strain spt3, hits give low values",0.986
same,normalized growth,"locus YDR502C, strain sam2, hits give low values",1.01
same,normalized growth,"locus YEL003W, strain gim4, hits give low values",1.02
same,normalized growth,"locus YEL037C, strain rad23, hits give low values",1.03
same,normalized growth,"locus YEL061C, strain CIN8 (second series), hits give low values",1.02
same,normalized growth,"locus YEL061C, strain CIN8, hits give low values",1.01
same,normalized growth,"locus YER015W, strain faa2, hits give low values",1.03
same,normalized growth,"locus YER016W, strain bim1, hits give low values",1.02
same,normalized growth,"locus YER110C, hits give low values",1.03
same,normalized growth,"locus YER111C, strain swi4, hits give low values",1.03
same,normalized growth,"locus YER155C, strain BEM2 (second series), hits give low values",1
same,normalized growth,"locus YER155C, strain BEM2, hits give low values",0.998
same,normalized growth,"locus YER167W, strain BCK2, hits give low values",1
same,normalized growth,"locus YFR010W, strain ubp6, hits give low values",1.03
same,normalized growth,"locus YGL078C, strain dbp3, hits give low values",1.04
same,normalized growth,"locus YGL086W, strain mad1, hits give low values",1
same,normalized growth,"locus YGL167C, strain pmr1, hits give low values",1.05
same,normalized growth,"locus YGL173C, strain kem1, hits give low values",1.03
same,normalized growth,"locus YGL227W, strain vid30, hits give low values",1.03
same,normalized growth,"locus YGL240W, strain doc1, hits give low values",1.02
same,normalized growth,"locus YGL248W, strain PDE1, hits give low values",1.01
same,normalized growth,"locus YGL253W, strain hxk2, hits give low values",1.02
same,normalized growth,"locus YGR078C, strain PAC10, hits give low values",1
same,normalized growth,"locus YGR135W, strain pre9, hits give low values",1.02
same,normalized growth,"locus YGR252W, strain gcn5, hits give low values",0.994
same,normalized growth,"locus YHR013C, strain ard1, hits give low values",1.05
same,normalized growth,"locus YHR027C, strain rpn1, hits give low values",1.03
same,normalized growth,"locus YHR030C, strain SLT2, hits give low values",1.01 and 0.977
same,normalized growth,"locus YHR079C, strain IRE1 (second series), hits give low values",1.02
same,normalized growth,"locus YHR079C, strain IRE1, hits give low values",0.983
same,normalized growth,"locus YHR094C, strain hxt1, hits give low values",1.02
same,normalized growth,"locus YHR129C, strain ARP1, hits give low values",1
same,normalized growth,"locus YHR142W, strain chs7, hits give low values",1.05
same,normalized growth,"locus YHR200W, strain rpn10, hits give low values",1.03
same,normalized growth,"locus YIL066C, strain RNR3, hits give low values",1.01
same,normalized growth,"locus YIL073C, strain SPO22, hits give low values",1.04
same,normalized growth,"locus YIL125W, strain kgd1, hits give low values",1.02
same,normalized growth,"locus YIR030C, strain dcg1, hits give low values",1.02
same,normalized growth,"locus YJL092W, strain hpr5, hits give low values",1.03
same,normalized growth,"locus YJL095W, strain BCK1 (second series), hits give low values",1.02
same,normalized growth,"locus YJL095W, strain BCK1, hits give low values",1.01 and 0.982
same,normalized growth,"locus YJL115W, strain asf1, hits give low values",1.03
same,normalized growth,"locus YJL129C, strain trk1, hits give low values",1.06
same,normalized growth,"locus YJL134W, strain LCB3, hits give low values",1
same,normalized growth,"locus YJL154C, strain vps35, hits give low values",1.01
same,normalized growth,"locus YJL164C, strain tpk1, hits give low values",1.04
same,normalized growth,"locus YJL166W, strain qcr8, hits give low values",1.04
same,normalized growth,"locus YJL168C, strain set2, hits give low values",1.03
same,normalized growth,"locus YJL187C, strain SWE1 (second series), hits give low values",1.01
same,normalized growth,"locus YJL187C, strain SWE1, hits give low values",1.04
same,normalized growth,"locus YJR043C, strain POL32, hits give low values",1
same,normalized growth,"locus YJR066W, strain TOR1, hits give low values",0.932
same,normalized growth,"locus YKL009W, strain mrt4, hits give low values",1.02
same,normalized growth,"locus YKL068W, hits give low values",1.01
same,normalized growth,"locus YKL085W, strain MDH1 (second series), hits give low values",1.01
same,normalized growth,"locus YKL085W, strain MDH1, hits give low values",1.01
same,normalized growth,"locus YKL160W, strain elf1, hits give low values",1.04
same,normalized growth,"locus YKR001C, strain vps1, hits give low values",1.03
same,normalized growth,"locus YKR026C, strain gcn3, hits give low values",1.03
same,normalized growth,"locus YKR091W, strain srl3, hits give low values",1.02
same,normalized growth,"locus YLL001W, strain dnm1, hits give low values",1.02
same,normalized growth,"locus YLL026W, hits give low values",1.03
same,normalized growth,"locus YLL041C, strain sdh2, hits give low values",1.02
same,normalized growth,"locus YLR027C, strain aat2, hits give low values",1.02
same,normalized growth,"locus YLR039C, strain RIC1, hits give low values",1
same,normalized growth,"locus YLR058C, strain SHM2, hits give low values",1.01
same,normalized growth,"locus YLR102C, strain apc9, hits give low values",1.02
same,normalized growth,"locus YLR113W, strain HOG1, hits give low values",0.985
same,normalized growth,"locus YLR221C, strain rsa3, hits give low values",1.05
same,normalized growth,"locus YLR258W, strain gsy2, hits give low values",1.03
same,normalized growth,"locus YLR262C, strain YPT6 (second series), hits give low values",1.25 [resistant] (active)
same,normalized growth,"locus YLR262C, strain YPT6, hits give low values",1.03
same,normalized growth,"locus YLR268W, strain sec22, hits give low values",1.02
same,normalized growth,"locus YLR320W, strain mms22, hits give low values",1.05
same,normalized growth,"locus YLR330W, strain CHS5, hits give low values",1.01
same,normalized growth,"locus YLR342W, strain FKS1 (second series), hits give low values",1.02
same,normalized growth,"locus YLR342W, strain FKS1, hits give low values",1.06
same,normalized growth,"locus YLR357W, strain rsc2, hits give low values",1.03
same,normalized growth,"locus YLR370C, strain arc18, hits give low values",1.03
same,normalized growth,"locus YLR371W, strain rom2, hits give low values",1.02
same,normalized growth,"locus YLR384C, strain iki3, hits give low values",1.03
same,normalized growth,"locus YLR418C, strain cdc73, hits give low values",1.03
same,normalized growth,"locus YML016C, strain PPZ1, hits give low values",1.01
same,normalized growth,"locus YML032C, strain rad52, hits give low values",1.02
same,normalized growth,"locus YML120C, strain ndi1, hits give low values",1.04
same,normalized growth,"locus YML124C, strain tub3, hits give low values",1.03
same,normalized growth,"locus YMR058W, strain fet3, hits give low values",1.02
same,normalized growth,"locus YMR078C, strain ctf18, hits give low values",1.02
same,normalized growth,"locus YMR125W, strain sto1, hits give low values",1.03
same,normalized growth,"locus YMR129W, hits give low values",1.02
same,normalized growth,"locus YMR205C, strain PFK2, hits give low values",1.05
same,normalized growth,"locus YMR223W, strain ubp8, hits give low values",1.02
same,normalized growth,"locus YMR231W, strain pep5, hits give low values",1.04
same,normalized growth,"locus YMR307W, strain GAS1, hits give low values",0.992
same,normalized growth,"locus YNL067W, strain RPL9B, hits give low values",1
same,normalized growth,"locus YNL071W, strain lat1, hits give low values",1.03
same,normalized growth,"locus YNL128W, strain TEP1, hits give low values",1.02
same,normalized growth,"locus YNL183C, strain NPR1, hits give low values",0.959
same,normalized growth,"locus YNL209W, strain ssb2, hits give low values",0.87 (active)
same,normalized growth,"locus YNL233W, strain BNI4, hits give low values",1.01
same,normalized growth,"locus YNL248C, strain rpa49, hits give low values",1.04
same,normalized growth,"locus YNL250W, strain rad50, hits give low values",1.01
same,normalized growth,"locus YNL271C, strain bni1, hits give low values",1.02
same,normalized growth,"locus YNL298W, strain CLA4, hits give low values",1.03
same,normalized growth,"locus YNL307C, strain MCK1, hits give low values",1.02
same,normalized growth,"locus YNL322C, strain KRE1 (second series), hits give low values",1.05
same,normalized growth,"locus YNL322C, strain KRE1, hits give low values",1
same,normalized growth,"locus YNR049C, strain mso1, hits give low values",1.03
same,normalized growth,"locus YNR052C, strain pop2, hits give low values",1.01
same,normalized growth,"locus YOL012C, strain htz1",0.825
same,normalized growth,"locus YOL147C, strain pex11, hits give low values",1.02
same,normalized growth,"locus YOR001W, strain rrp6, hits give low values",0.997
same,normalized growth,"locus YOR061W, strain CKA2, hits give low values",1.01
same,normalized growth,"locus YOR069W, strain VPS5, hits give low values",1
same,normalized growth,"locus YOR070C, strain gyp1, hits give low values",1.05
same,normalized growth,"locus YOR080W, strain dia2, hits give low values",1.03
same,normalized growth,"locus YOR083W, strain WHI5, hits give low values",1.03
same,normalized growth,"locus YOR106W, strain vam3, hits give low values",1.05
same,normalized growth,"locus YOR136W, strain idh2, hits give low values",1.02
same,normalized growth,"locus YOR144C, strain elg1, hits give low values",1.02
same,normalized growth,"locus YOR184W, strain ser1, hits give low values",1.03
same,normalized growth,"locus YOR231W, strain MKK1, hits give low values",0.993
same,normalized growth,"locus YOR265W, strain rbl2, hits give low values",1.05
same,normalized growth,"locus YOR270C, strain vph1, hits give low values",1.07
same,normalized growth,"locus YOR290C, strain snf2, hits give low values",0.981
same,normalized growth,"locus YOR316C, strain cot1, hits give low values",1.02
same,normalized growth,"locus YPL051W, strain arl3, hits give low values",1.02
same,normalized growth,"locus YPL055C, strain LGE1, hits give low values",1.01
same,normalized growth,"locus YPL078C, strain atp4, hits give low values",1.03
same,normalized growth,"locus YPL106C, strain sse1, hits give low values",1.02
same,normalized growth,"locus YPL240C, strain hsp82, hits give low values",1.04
same,normalized growth,"locus YPL256C, strain CLN2, hits give low values",0.977
same,normalized growth,"locus YPR119W, strain clb2, hits give low values",1.03
same,normalized growth,"locus YPR141C, strain kar3, hits give low values",1.02
same,normalized growth,"locus YPR163C, strain tif3, hits give low values",1.03
same,normalized growth,"locus YPR167C, strain met16, hits give low values",1.02
same,normalized growth,"strain wtn01, hits give low values",1.03
